Compound activity from PubChem BioAssay.
Dicer inh – human Dicer pre-microRNA cleavage inhibition; Q9UPY3; AID 1347074; 47,000 tested, 6% active; z-score at 25 µM; cat-ELCCA pre-miR-21 Dicer processing, chemiluminescence; active compounds read high; in the data active = z-score above about 3, passing the limit was not always enough;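 note: plate controls were vehicle for no effect and no enzyme for full effect; higher signal means more uncleaved substrate so more Dicer inhibition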
Target sequence (Q9UPY3 whole entry, looked up): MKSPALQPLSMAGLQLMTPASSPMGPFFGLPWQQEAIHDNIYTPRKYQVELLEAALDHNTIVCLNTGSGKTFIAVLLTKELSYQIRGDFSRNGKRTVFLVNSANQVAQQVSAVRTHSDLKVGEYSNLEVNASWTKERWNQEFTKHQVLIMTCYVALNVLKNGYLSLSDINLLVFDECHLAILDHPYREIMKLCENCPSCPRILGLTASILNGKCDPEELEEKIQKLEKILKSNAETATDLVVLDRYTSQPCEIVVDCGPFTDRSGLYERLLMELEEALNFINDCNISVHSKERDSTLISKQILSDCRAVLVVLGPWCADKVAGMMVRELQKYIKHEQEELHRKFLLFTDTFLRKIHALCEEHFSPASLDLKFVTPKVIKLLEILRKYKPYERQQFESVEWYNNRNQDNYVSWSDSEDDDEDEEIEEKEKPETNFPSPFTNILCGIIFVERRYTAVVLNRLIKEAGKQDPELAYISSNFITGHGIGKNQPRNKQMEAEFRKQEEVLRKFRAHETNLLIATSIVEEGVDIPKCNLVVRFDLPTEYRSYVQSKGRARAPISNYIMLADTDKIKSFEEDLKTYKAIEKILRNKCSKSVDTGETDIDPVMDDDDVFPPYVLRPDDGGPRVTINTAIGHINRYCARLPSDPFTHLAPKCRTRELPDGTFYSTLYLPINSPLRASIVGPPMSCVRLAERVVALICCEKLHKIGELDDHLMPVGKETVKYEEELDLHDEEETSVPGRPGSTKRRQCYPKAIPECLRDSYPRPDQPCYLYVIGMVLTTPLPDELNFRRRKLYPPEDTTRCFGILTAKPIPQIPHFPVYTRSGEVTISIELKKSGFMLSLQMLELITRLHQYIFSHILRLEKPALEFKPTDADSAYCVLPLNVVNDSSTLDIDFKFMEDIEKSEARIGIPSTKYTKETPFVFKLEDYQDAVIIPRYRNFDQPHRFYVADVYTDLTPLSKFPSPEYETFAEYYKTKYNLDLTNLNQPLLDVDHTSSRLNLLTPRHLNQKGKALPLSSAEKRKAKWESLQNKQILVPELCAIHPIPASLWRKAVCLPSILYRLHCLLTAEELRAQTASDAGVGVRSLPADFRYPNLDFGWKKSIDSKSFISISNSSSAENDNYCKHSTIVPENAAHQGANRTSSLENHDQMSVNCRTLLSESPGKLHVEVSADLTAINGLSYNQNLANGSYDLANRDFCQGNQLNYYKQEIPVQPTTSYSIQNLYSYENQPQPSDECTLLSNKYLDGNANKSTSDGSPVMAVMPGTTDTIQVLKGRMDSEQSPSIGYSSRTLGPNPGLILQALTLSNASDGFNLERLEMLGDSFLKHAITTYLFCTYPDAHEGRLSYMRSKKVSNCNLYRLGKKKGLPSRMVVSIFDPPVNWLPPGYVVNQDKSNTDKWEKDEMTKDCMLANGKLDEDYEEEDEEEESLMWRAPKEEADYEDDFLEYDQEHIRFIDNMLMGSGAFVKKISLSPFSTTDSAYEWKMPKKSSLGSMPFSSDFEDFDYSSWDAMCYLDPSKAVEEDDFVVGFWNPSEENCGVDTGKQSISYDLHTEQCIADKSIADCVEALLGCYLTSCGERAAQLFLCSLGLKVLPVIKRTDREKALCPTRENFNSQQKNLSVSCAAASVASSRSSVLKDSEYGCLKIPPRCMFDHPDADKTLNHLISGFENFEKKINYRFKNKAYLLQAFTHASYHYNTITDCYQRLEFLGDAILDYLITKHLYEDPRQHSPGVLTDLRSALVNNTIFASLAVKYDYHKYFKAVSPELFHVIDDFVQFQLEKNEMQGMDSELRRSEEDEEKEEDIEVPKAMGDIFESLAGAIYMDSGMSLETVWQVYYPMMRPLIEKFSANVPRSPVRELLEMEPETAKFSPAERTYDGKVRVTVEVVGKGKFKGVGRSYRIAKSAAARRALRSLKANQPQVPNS
An asterisk follows results filed as active. Shown is part of a subset that was picked to be rich in hits.

SMILES	Dicer inh
C/C(=N\O)c1cc2cc([N+](=O)[O-])ccc2o1	0.05
N/C(CS(=O)(=O)Cc1ccco1)=N\OC(=O)c1ccc(Cl)cc1	4.8*
COCc1cc(C)nc2sc(C(=O)N3CCCC3)c(N)c12	3.9*
O=C(O)CSc1ccccc1C(=O)O	-0.26
CCOC(=O)C1=NN(c2ccccc2)C2(C(=O)c3ccccc3C2=O)C1c1ccc(C)cc1 (stereo unspecified)	-0.57
N/C(=N\O)C1(c2ccc(Cl)cc2Cl)CC1	1.1
C=CCOc1ccc(C2c3c(oc4ccccc4c3=O)C(=O)N2Cc2ccc3c(c2)OCO3)cc1OC (stereo unspecified)	0.4
CCOC(=O)C(=CNc1ccc(C(=O)OC)o1)C(=O)OCC	0.79
Cc1ccc(N=C(C#N)C2=C(O)c3ccccc3C2=O)cc1F	-0.88
O=C(CC1(O)C(=O)Nc2ccc(Br)cc21)c1cccs1 (stereo unspecified)	-1.9
COc1ccccc1C1Nc2ccccc2-c2nnc(SC)nc2O1 (stereo unspecified)	-0.54
O=[N+]([O-])c1ccc(/C=C/C2Oc3ccccc3C3CC(c4cccs4)=NN23)o1 (stereo unspecified)	6.5*
O=C(Oc1ccc([N+](=O)[O-])cc1)N1CCCN(c2nc3ccc(Cl)cc3s2)CC1	-1.3
Cc1[nH][nH]c(=O)c1C(c1c(C)[nH][nH]c1=O)c1c[nH]c2ccccc12	-6.8
Cc1nc2ccc(C(F)(F)F)cc2nc1C	3.5*
CCOC(=O)c1cnc2ccc(OC)cc2c1Cl	-0.1
N#CCC(=O)N(Cc1ccccc1)C(=O)Nc1cccc(Cl)c1	-0.32
Clc1ccc(N=Cc2c(-c3ccccc3)nc3n2CCS3)cc1	3.9*
Cc1onc(-c2c(Cl)cccc2Cl)c1NC(=O)NN1CCCCC1	1.2
CCOc1ccc(-c2cc(=O)c3cc(O)ccc3o2)cc1	1.3
N#Cc1c(-c2cccnc2)c2c([nH]c1=O)-c1ccccc1SC2	0.62
CCCOc1ccccc1C1C(C(=O)OCC)=C(C)NC2=C1C(=O)CC(c1ccccc1)C2 (stereo unspecified)	0.08
Brc1ccc(CN2CCN(Cc3c[nH]c4ccccc34)CC2)cc1	2.7
Cc1ccnc(NC(c2cc(C)ccc2O)c2ccc3cccnc3c2O)c1 (stereo unspecified)	11*
CCn1c(CN2c3ccccc3Sc3ccccc32)n[nH]c1=S	0.6
SMILES	Dicer inh
COc1ccc(C(Nc2cc(C)ccn2)c2ccc3cccnc3c2O)cc1OC (stereo unspecified)	11*
CC/C(=N\Oc1ccc(C(F)(F)F)cn1)c1ccc(-c2ccccc2F)cc1	-0.97
CC(C)(CC(=O)O)Sc1ccc(Cl)cc1	-0.61
CC1CN=C(N(C(=O)Nc2cccc(Cl)c2)c2ccc(F)c(Cl)c2)S1 (stereo unspecified)	0.85
CC(=O)Nc1nc(NC(C)=O)nc(N2CCCCC2)n1	-0.69
Cc1ccc(SCc2ccccc2-c2nc3ccccc3[nH]2)cc1	-1.4
O=S(=O)(Nc1cc(F)ccc1F)c1ccc(NC(=S)Nc2ccc(C(F)(F)F)cc2)cc1	0.41
O=C1C2ON(c3ccccc3)C(c3cccnc3)C2C(=O)N1c1ccc(F)cc1 (stereo unspecified)	0.56
COc1ccc(Nc2cc(C)nc(N3CCOCC3)n2)cc1	6.7*
CC1=C(C(=O)OC2CCCCC2)C(c2coc3ccc(Cl)cc3c2=O)C2=C(CC(C)(C)CC2=O)N1 (stereo unspecified)	2.4
Cc1ccc2oc(-c3ccc(F)cc3)c(O)c(=O)c2c1	0.72
COc1cc(C2c3c(oc4ccccc4c3=O)C(=O)N2c2nnc(C(C)C)s2)ccc1O (stereo unspecified)	-0.13
Cn1nc(-c2ccccc2)cc1NC(=O)Nc1ccc(F)cc1	3.6*
COC(=O)c1cc(OC)c(OC)cc1NC(=O)CCC(=O)O	-0.09
C/C(=N\NC(=O)c1ccccc1)c1ccccc1O	2.2
CCOC(=O)c1nc(COc2ccccc2Cl)no1	-0.3
O=C(Cc1ccc(Cl)cc1)c1ccc(O)cc1	0.6
CCOc1ccc2c(c1)C(C)=CC(C)(C)N2S(=O)(=O)c1ccc(Cl)cc1	0.79
C=C(C)CC1C(=O)N(C(=O)c2c(Cl)cccc2Cl)N=C1C (stereo unspecified)	3.4*
COc1ccc(C(=O)NC(=Nc2c(C)cccc2C)SC)cc1	-0.85
O=c1nc(SCc2c(Cl)cccc2Cl)nc(-c2ccc(Cl)cc2)[nH]1	5.9*
Cc1cc(C)c2c(C)nn(-c3ccc(C)c(C)c3)c2n1	-3.5
COC(OC)c1ccc(C#N)c(SCC(=O)c2ccc(C)cc2)n1	-2.5
O=C(CSc1ncn[nH]1)Nc1ncccn1	0.99
CC(C)OC(=O)C1C(=O)CC(C)(O)C(C(=O)OC(C)C)C1c1ccc(Cl)cc1 (stereo unspecified)	0.01
SMILES	Dicer inh
Cc1cccc(Cn2nc(C(C)(C)C)cc2C(=O)Nc2ccc3c(c2)OCO3)c1	0.64
O=C(COc1ccc(F)cc1)N(Cc1cccs1)C1CCS(=O)(=O)C1 (stereo unspecified)	1.4
COc1ccc(S(=O)(=O)N(C(=O)C(C)C)c2ccc3oc(=O)sc3c2)cc1	0.09
CC(C)CNC(=O)C1CC(c2ccccc2)=NO1 (stereo unspecified)	3.6*
CCCCCOC(=O)Cn1c(=O)oc2ccc(C)cc21	1
COc1ccc(C2C3C(=O)N(Cc4ccccc4)C(=O)C3ON2c2ccccc2)cc1 (stereo unspecified)	0.46
Cn1c(CNc2nc3ccccc3n2CCN2CCOCC2)nc2ccccc21	-0.51
CC(C)(CCNC(=O)Cc1ccsc1)C(=O)N/N=C/c1ccccc1	-2.5
